Measurements taken from PubChem BioAssay (NCI).
The panel holds about 83,000 compounds, 20% with a hit somewhere; the sample as a whole holds those more often.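 A percent growth of 40 corresponds to 60% growth inhibition; 0 means no net growth; -100 means all cells died. Active threshold: below 10.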 Activity calls are given as the source filed them.

tested on: MDA-MB-468 breast; assay: NCI-60 one-dose screen, 48 h (100 = growth as untreated, 0 = no growth, -100 = all killed); settings: 10 µM unless noted

Row | Structure (SMILES) | growth
1 | CCCCN(CCCC)Cc1c(C)[nH]c2cc(OC)ccc2c1=O | 113% (inactive)
2 | O=C(O)c1cccc([N+](=O)[O-])c1O | 102% (inactive)
3 | COc1cc(-c2cc3ncccc3c3nc(N)c4cccnc4c23)cc(OC)c1OC | -3.2% (active)
